In PubChem BioAssay:
Activity calls are given as the source filed them. The rule behind the calls is not given here.

Each compound was assayed on Aerobactin synthetase IucA (Klebsiella pneumoniae hvKP1) (assay: Biochemical IucA enzyme inhibition primary screen of the Spectrum library (AID 1346200;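 note: 100% = wells without compound and 0% = wells lacking enzyme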)). Settings: malachite green pyrophosphate, A620, at 8 µM, active compounds read low.

| SMILES | activity remaining |
| --- | --- |
| CC[C@H]1OC(=O)[C@H](C)[C@@H](O[C@H]2C[C@@](C)(OC)[C@@H](O)[C@H](C)O2)[C@H](C)[C@@H](O[C@@H]2O[C@H](C)C[C@H](N(C)C)[C@H]2O)[C@](C)(OC)C[C@@H](C)C(=O)[C@H](C)[C@@H](O)[C@]1(C)O | 119% (inactive) |
| Cc1[nH]ccc2c1[nH]c1cc(=O)ccc12 | 118% (inactive) |
| CC1(C)C=Cc2c(cc3occ(-c4ccc5c(c4)OCO5)c(=O)c3c2O)O1 | 118% (inactive) |
| COC(=O)C1=CO[C@@H](C)[C@@H]2CN3CC[C@@]4(C(=O)Nc5ccccc54)[C@@H]3CC12 (stereo not given in full) | 107% (inactive) |
| CC1O[C@@H](Oc2c(-c3ccc(O)c(O)c3)oc3cc(O)cc(O)c3c2=O)[C@H](O)[C@H](O)[C@H]1O (stereo not given in full) | 111% (inactive) |
| CN(C)CCOC(c1ccc(Cl)cc1)c1ccccn1 (stereo not given) | 115% (inactive) |
| CO[C@H]1CC(O[C@@H]2/C(C)=C/C[C@@H]3C[C@@H](C[C@]4(CC[C@H](C)[C@@H](C5CCCCC5)O4)O3)OC(=O)[C@@H]3C=C(C)/C(=N/O)[C@H]4OC/C(=C\C=C\[C@@H]2C)[C@]43O)O[C@@H](C)C1O (stereo not given in full) | 119% (inactive) |
| O=c1cc(-c2ccccc2)oc2c(O)c(O)ccc12 | 92.5% (inactive) |
| COc1ccc(CCC(=O)c2c(O)cc(O[C@@H]3O[C@H](CO)C(O)[C@H](O)C3O[C@@H]3O[C@@H](C)[C@H](O)[C@@H](O)[C@H]3O)cc2O)cc1O (stereo not given in full) | 109% (inactive) |
| CC(=O)O[C@H]1CC[C@@]2(C)C(=CCC3C2CC[C@@]2(C)C3CC[C@@H]2C(C)CCCC(C)C)C1 (stereo not given in full) | 124% (inactive) |
| CC(=O)OCC(CCn1cnc2cnc(N)nc21)COC(C)=O | 121% (inactive) |
| COc1cc2ccc(=O)oc2c(OC)c1OC | 124% (inactive) |
| COC1=CC(=O)C(C(=O)c2ccccc2)=CC1=O | 93.6% (inactive) |
| CC(C)c1c(O)ccc2c1CCC1C(C)(C)CCC[C@]21C (stereo not given in full) | 116% (inactive) |
| CO[C@@]1(NC(=O)C(C(=O)O)c2ccc(O)cc2)C(=O)N2C(C(=O)O)=C(CSc3nnnn3C)CO[C@@H]21 (stereo not given in full) | 102% (inactive) |
| CC(CCC(=O)O)[C@H]1CCC2C3CC[C@@H]4C[C@H](O)CC[C@]4(C)C3CC[C@@]21C (stereo not given in full) | 91.8% (inactive) |
| Cc1c(Nc2ncccc2C(=O)O)cccc1C(F)(F)F | 117% (inactive) |
| O=C(O)CC(O)(CC(=O)O)C(=O)O | 123% (inactive) |
| CN(C)CC/C=C1\c2ccccc2Sc2ccc(Cl)cc21 | 110% (inactive) |
| CC(=O)Oc1cccc(C(=O)O)c1OC(C)=O | 120% (inactive) |

| SMILES | activity remaining |
| --- | --- |
| COC(=O)C1[C@H]2C[C@H]3c4[nH]c5ccccc5c4CCN3C[C@@H]2CC[C@@H]1O (stereo not given in full) | 112% (inactive) |
| CCCCCCCCCCCCCCCC(=O)OC[C@H](NC(=O)C(Cl)Cl)[C@H](O)c1ccc([N+](=O)[O-])cc1 | 95.5% (inactive) |
| COc1ccc(-c2cc(=O)c3ccccc3o2)cc1OC | 109% (inactive) |
| CC(=O)Nc1ccc(S(=O)(=O)Nc2ccc([N+](=O)[O-])cc2)cc1 | 111% (inactive) |
| O=c1c(-c2cc(O)c(O)c(O)c2)coc2cc(O)c(O)c(O)c12 | 93.2% (inactive) |
| COc1c(-c2coc3cc4c(cc3c2=O)CC(O)C(C)(C)O4)ccc2c1C=CC(C)(C)O2 (stereo not given) | 112% (inactive) |
| CC(COc1ccccc1)NC(C)[C@H](O)c1ccc(O)cc1 (stereo not given in full) | 119% (inactive) |
| O=C(O)C1=C[C@@H](O)[C@@H](O)[C@H](O)C1 | 86.3% (inactive) |
| O=C(OCC(O)CO)c1ccccc1Nc1ccnc2cc(Cl)ccc12 (stereo not given) | 119% (inactive) |
| CC(=O)O[C@H]1[C@@H]2[C@@H](OC(=O)Cc3ccccc3)[C@@H](C)C[C@]2(OC(C)=O)C(=O)/C(C)=C/[C@H]2[C@H](CC[C@@]13CO3)C2(C)C | 103% (inactive) |
| C1CCC(C(CC2CCCCN2)C2CCCCC2)CC1 (stereo not given) | 103% (inactive) |
| CN1CCCN=C1COC(=O)C(O)(c1ccccc1)C1CCCCC1 (stereo not given) | 108% (inactive) |
| CC(C)[N+]1(C)C2CC[C@@H]1CC(OC(=O)C(CO)c1ccccc1)C2 (stereo not given in full) | 109% (inactive) |
| Nc1ncnc2c1ncn2C1O[C@H](COP(=O)(O)O)[C@@H](O)[C@H]1O (stereo not given in full) | 98% (inactive) |
| COc1ccc(-c2coc3cc(OC(C)=O)cc(OC(C)=O)c3c2=O)cc1 | 92.5% (inactive) |
| NC[C@@H]1O[C@H](O[C@@H]2[C@@H](CO)OC(O[C@@H]3[C@@H](O)[C@H](N)C[C@H](N)[C@H]3O[C@H]3O[C@H](CO)[C@@H](O)[C@H](O)[C@H]3N)[C@@H]2O)[C@H](N)[C@@H](O)[C@@H]1O (stereo not given in full) | 97.1% (inactive) |
| C=CC(C1=CC(=O)C=CC1=O)c1ccccc1 (stereo not given) | 119% (inactive) |
| CC(=O)N[C@@H](Cc1c[nH]c2ccccc12)C(=O)O | 110% (inactive) |
| CC(NCCc1ccc(O)cc1)C(O)c1ccc(O)cc1 (stereo not given) | 115% (inactive) |
| COc1c(O)cc2c(c1O)[C@H]1O[C@H](CO)[C@@H](O)[C@H](O)[C@@H]1OC2=O | 112% (inactive) |
